Source: PubChem BioAssay AID1445 (SRMLSC, 2008)
In all, about 220,000 compounds went through this assay and about 910 (0.41%) were called active.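 Rule for the calls: active = primary inhibition above the hit cutoff, then over 50% inhibition at one or more dose response concentrations (cut at about 23% in these data, passing the limit was not always enough); inconclusive = conflicting primary data, or primary hits not chosen for dose response; inactive = low primary inhibition, or under 50% at every dose.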 This excerpt belongs to a sample that is enriched for actives. Measured potencies and affinities stand elsewhere.

Target: Aminopeptidase N (Plasmodium falciparum (isolate 3D7)) (UniProt O96935)
Sequence (O96935 whole entry, looked up): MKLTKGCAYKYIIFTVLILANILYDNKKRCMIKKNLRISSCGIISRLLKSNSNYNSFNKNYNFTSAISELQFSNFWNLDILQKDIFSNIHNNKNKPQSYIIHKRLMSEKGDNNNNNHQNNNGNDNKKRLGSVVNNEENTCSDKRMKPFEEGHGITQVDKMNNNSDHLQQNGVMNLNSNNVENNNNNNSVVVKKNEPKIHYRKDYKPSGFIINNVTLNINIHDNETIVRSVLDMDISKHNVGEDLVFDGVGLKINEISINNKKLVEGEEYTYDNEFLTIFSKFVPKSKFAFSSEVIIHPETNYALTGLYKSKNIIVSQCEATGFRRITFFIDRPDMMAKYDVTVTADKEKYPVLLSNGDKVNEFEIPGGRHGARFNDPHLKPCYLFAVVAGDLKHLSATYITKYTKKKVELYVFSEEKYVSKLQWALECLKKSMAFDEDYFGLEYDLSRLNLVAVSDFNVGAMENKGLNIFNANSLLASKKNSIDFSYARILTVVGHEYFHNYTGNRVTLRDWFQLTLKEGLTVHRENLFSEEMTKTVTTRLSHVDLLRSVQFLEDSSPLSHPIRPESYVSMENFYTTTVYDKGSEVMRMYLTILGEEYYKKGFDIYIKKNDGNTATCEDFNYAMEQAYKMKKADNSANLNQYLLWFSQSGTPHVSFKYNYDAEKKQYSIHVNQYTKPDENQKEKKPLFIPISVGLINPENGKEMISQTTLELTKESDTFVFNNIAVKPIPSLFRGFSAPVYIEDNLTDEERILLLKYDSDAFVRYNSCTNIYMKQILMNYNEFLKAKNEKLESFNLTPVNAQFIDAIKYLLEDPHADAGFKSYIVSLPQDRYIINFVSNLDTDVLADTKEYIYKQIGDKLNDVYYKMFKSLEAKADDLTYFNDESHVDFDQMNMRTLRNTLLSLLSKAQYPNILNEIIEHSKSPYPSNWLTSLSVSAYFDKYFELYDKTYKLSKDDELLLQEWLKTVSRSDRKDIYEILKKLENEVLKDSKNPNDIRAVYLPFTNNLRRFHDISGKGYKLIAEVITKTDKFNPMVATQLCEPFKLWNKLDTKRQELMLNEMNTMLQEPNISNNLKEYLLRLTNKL
Experiment: P. falciparum M1AAP inhibitors, biochemical, fluorogenic H-Leu-NHMec substrate, 1536-well (AID 1445);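 note: plate controls were DMSO full reaction for no effect and no enzyme background for full effect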
Settings: recombinant M1AAP, H-Leu-NHMec fluorogenic kinetic assay; at 30 µM, active compounds read high unless noted

| SMILES | inhibition |
| --- | --- |
| O=C(CCCc1nc2ccccc2s1)NNC(=O)CCN1CCN(Cc2ccccc2)CC1 | 2.9% (inactive) |
| O=C(CN1CCCN(S(=O)(=O)c2ccc(F)cc2)CC1)Nc1ccccc1Br | 7.31% (inactive) |
| CCOC(=O)C1(CCOc2ccccc2)CCN(Cc2cnc(C)[nH]2)CC1 | 6.06% (inactive) |
| Cc1ccc(S(=O)(=O)Nc2nc(C)c(C(=O)Nc3ccccc3)s2)cc1 | 4.37% (inactive) |
| C/C(=N/NC(=O)c1sc(NS(=O)(=O)c2ccccc2)nc1C)c1ccccc1 | 18.9% (inactive) |
| COc1ccc(S(=O)(=O)Nc2ccc(O)c(Sc3ncn[nH]3)c2)cc1 | 18% (inactive) |
| N#C/C(=C\c1ccc(Cl)cc1)c1nc2ccccc2o1 | 15.7% (inactive) |
| CSc1ncc(Cl)c(C(=O)Nc2ccc(NC(C)=O)cc2)n1 | 1.65% (inactive) |
| CCCCn1c(NC(=O)c2ccccc2)c(C#N)c2nc3ccccc3nc21 | 2.47% (inactive) |
| Cc1ccc(COc2ccccc2-c2cc(C(=O)N/N=C/c3cccnc3)[nH]n2)cc1 | 4.58% (inactive) |
| C=CCNc1ncnc2c1ncn2C1OC(CO)C(O)C1O (centres undefined) | -2.12% (inactive) |
| CC1=C(C(=O)N2CCN(c3cc(C)ccc3C)CC2)C2(CCC(C)CC2)OC1=O (centres undefined) | 0.75% (inactive) |
| CN(C)c1ccc(CNn2cnnc2SCc2ccccc2F)cc1 | 3.42% (inactive) |
| O=C(CSc1nc2c(c(=O)n1-c1ccc(F)cc1)SCC2)NCC1CCCO1 (centres undefined) | 15.6% (inactive) |
| CCN1CCN(CC(=O)N/N=C/c2ccc(F)cc2F)CC1 | 15.6% (inactive) |
| COc1ccc(CC(=O)n2[nH]c(=O)cc(C)c2=O)cc1OC | 8.27% (inactive) |
| Nn1c(SCC(=O)Nc2cc(S(=O)(=O)N3CCOCC3)ccc2Cl)nnc1-c1cccnc1 | 6.37% (inactive) |
| Cc1ccc(NC(=S)C2=C(O)c3sccc3N(C)S2(=O)=O)cc1 | 25.2% (active) |
| COc1ccccc1NC(=O)C1=C(C)NC(=O)NC1c1ccccc1F (centres undefined) | 5.11% (inactive) |
| CCCC(=O)NCc1cc(-c2nn(C)c(=O)c3ccccc23)ccc1C | -1.83% (inactive) |
| NC(N)=Nc1nc(-c2ccccc2)c2ccccc2n1 | 5.22% (inactive) |
| C=CCn1c(Cn2nnc3ccccc32)nnc1SCC(=O)N/N=C/c1cc(Br)cc(OC)c1O | 46.2% (active) |
| Cc1cc(=O)n(-c2ccc(Cl)cc2)c(=O)[nH]1 | -2% (inactive) |
| Cc1noc(NS(=O)(=O)c2ccc(NC(=O)CSc3ncccn3)cc2)c1C | 1.83% (inactive) |
